D1 antag: blocks dopamine activation of the human D1 receptor. actives 3.2% (n = 360,000). P21728. HEK293 TREx D1 cells, calcium flux, dopamine EC80; stronger effect = lower value. activity change, negative = inhibition, % at 10 µM; in the data active = activity change below about -30%
Target sequence (P21728 whole entry, looked up): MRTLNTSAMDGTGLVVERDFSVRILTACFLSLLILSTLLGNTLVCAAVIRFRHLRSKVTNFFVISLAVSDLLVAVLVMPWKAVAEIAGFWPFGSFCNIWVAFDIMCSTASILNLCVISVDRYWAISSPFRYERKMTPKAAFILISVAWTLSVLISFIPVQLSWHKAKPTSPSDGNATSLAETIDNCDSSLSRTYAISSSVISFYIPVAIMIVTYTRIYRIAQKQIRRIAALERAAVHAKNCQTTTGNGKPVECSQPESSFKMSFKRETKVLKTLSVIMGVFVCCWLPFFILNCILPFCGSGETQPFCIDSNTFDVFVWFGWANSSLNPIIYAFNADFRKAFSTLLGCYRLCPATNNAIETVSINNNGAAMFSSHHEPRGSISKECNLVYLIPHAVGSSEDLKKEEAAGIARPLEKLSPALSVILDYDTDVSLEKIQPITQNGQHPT
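HEK293 T-REx cells expressing inducible, force-coupled D1 receptor; no-wash Ca dye, 30–90 min RT. Cmpd → 180 s read at 1 Hz → EC80 DA → 180 s read.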
ERG-DNA inh: inhibitors of human ERG Ets domain-DNA interaction; P11308; fluorescence polarization, His-ERG Ets domain / labelled DNA; Potency, µM (highest dose often 76.9 µM), hits mostly inhibitors; actives 0.028% (n = 370,000); AID 624246; active = well fitted inhibition curve with a large enough effect in the polarisation, with a control signal flat; inconclusive = small, poorly fitted or top-dose-only effect, or effect the other way, or a change in a side signal; inactive = no such curve, though single readings can be large or run the other way; the % refers to the polarisation;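 note: polarization taken with two DNA probes labelled with fluorescein and Texas red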
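His-tagged ERG Ets domain (1 uM in the protein solution; 300mM KCl, 50mM Tris-HCl, 1mM EDTA, 1mM DTT, pH 7.5) received compound, then a probe mix of 5 nM fluorescein-DNA and 100nM Texas-615-DNA. Fluorescence polarization was read for both dyes.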
D3 ag: activates the human D3 dopamine receptor. D3R DiscoveRx beta-arrestin cells, luminescence, 90 min. P35462. max activation, %. actives 0.58% (n = 410,000); in the data active = max activation above about 30%
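Agonist mode: compounds and dopamine controls were applied to plated cells for 90 min at 37 degrees C after an overnight attachment at 1500 cells/well. Luminescent read-out followed 30 - 60 minutes at room temperature with DiscoveRx detection reagent.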
D1 agonist: activates the human D1 dopamine receptor; activation, % at 2 µM; HEK293 T-REx D1 cells, calcium flux, agonist mode; P21728; actives 1% (n = 360,000); AID 504660; in the data active = activation above about 30%
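Agonism was scored from calcium flux recorded over 180 s (1 read/s) after pintool compound addition, following a 10-cycle baseline. Cells were inducible force-coupled HEK293 TREx D1, plated overnight at 30 C and loaded with no-wash calcium dye.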
D1 potentiator: human D1 dopamine receptor positive modulation; P21728; HEK293 TREx D1 cells, calcium flux, dopamine EC20 potentiation; potentiation, % at 10 µM; actives 0.036% (n = 360,000); AID 504651; in the data active = potentiation above about 30%
DRD3 antagonist: D3 dopamine receptor (human) antagonism; P35462; D3R cells, DiscoveRx beta-arrestin luminescence, antagonist mode; stronger effect = lower value; max response, negative = inhibition, %; actives 2.5% (n = 360,000); in the data active = max response below about -50%; inconclusive = no clear call, values can overlap the other calls
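Cells expressing the human receptor were seeded at 1500 cells/well, incubated overnight at 37 degrees C in 5% CO2, then exposed to library compounds with dopamine controls for 90 minutes at 37 degrees C before luminescent detection.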
Hits are given with their value; - = inactive; ? = inconclusive; . = not tested or not shown; ! = not confirmed by another sample. Only some compounds are listed: those with a hit (about 6.1% of all), similar ones and a draw of the others.

SMILES	D1 antag	ERG-DNA inh	D3 ag	D1 agonist	D1 potentiator	DRD3 antagonist
CCOC(=O)c1c(NC(=O)c2ccco2)sc2c1CCCCC2	-	.	-	-	-	-
COc1cc2c(cc1OC)CN(CCOc1ccc(Br)cc1)CC2	-	-	-	-	-	-100
COc1ccc([C@H]2CC(=O)C=C(c3cc(C)ccc3OC)C2)cc1	-	-	-	-	-	-58
Cc1ccc(C(=O)NC2CC3CCCC(C2)N3Cc2ccccc2)cc1 (stereo not drawn)	-83.9	-	-	-	-	-79.7
Cc1ccc2cc3cc(C(=O)NCCCN4CCCC4)oc3nc2c1	-	-	-	-	-	-
O=C(c1ccccc1)N(Cc1ccccc1)c1ccccn1	-	-	-	-	-	-
CCOC(=O)c1cccc(NC(=O)C2CCC(CNc3c(N4CCOCC4)c(=O)c3=O)CC2)c1 (stereo not drawn)	-	-	-	-	.	-
CCOC(=O)Nc1ccccc1C(=O)Nc1cc(C)cc(C)c1	-	-	-	-	-	-
CCOc1cc(C)c(C(C)C)cc1S(=O)(=O)n1cnc(C)c1	-31	-	-	-	-	-
CN(c1ncnc2c1c(-c1ccccc1)cn2-c1ccc(F)cc1)C1CCCCC1	-	-	-	-	-	.
Cc1cccn2c(Nc3ccc4c(c3)OCCO4)c(-c3ccc(Br)o3)nc12	-	-	44	-	-	.
O=C(Nc1nc(-c2ccc(Br)cc2)cs1)c1cccnc1	-	-	-	-	-	-
Cc1ccc(S(=O)(=O)NC2=C(N3CCN(Cc4ccccc4)CC3)C(=O)c3ccccc3C2=O)cc1	-	-	-	-	-	-60
COc1ccc(C(O)(CC(C)C)C(CN2CCOCC2)c2ccccc2)cc1 (stereo not drawn)	-	-	88	-	-	-
CCOC(=O)N/C(N)=N/c1nc2ccccc2s1	-	-	-	-	-	-
COCCSc1nnc(-c2cnccn2)o1	-	-	-	-	-	-
CCOc1cc(/C=N\NC(=O)c2ccc(NC(=O)CC)cc2)ccc1OC(=O)c1ccccc1	-57	-	-	-	-	-
O=C(NCCN1CCOCC1)c1cc2sccc2n1Cc1ccc(Cl)cc1	-	-	-	-	-	-96
Fc1ccc(Br)cc1C1C=C(c2cccnc2)Nc2ncnn21 (stereo not drawn)	-	-	-	-	-	-
COc1ccc(Nc2nc3ccccc3nc2NS(=O)(=O)c2cccs2)c(OC)c1	-	-	-	-	-	-101
CCCc1nc(SCC(=O)N2CCOCC2)c2c(C)c(C)sc2n1	-	-	-	-	-	-
Oc1ccc(-c2nnc(Nc3cccc(O)c3)c3ccccc23)cc1	-	-	-	-	-	-
Nc1c2c(nc3ccccc13)N(C1CCCCC1)CC2	-37	-	-	-	-	-83
O=C(NCCSc1c(-c2ccc(F)cc2)[nH]c2ccccc12)c1ccc(S(=O)(=O)N2CCOCC2)cc1	-	-	-	-	-	.
Cc1cc(C)n(C(C)CC(=O)NCc2ccccc2C)n1 (stereo not drawn)	-	-	-	-	-	.
SMILES	D1 antag	ERG-DNA inh	D3 ag	D1 agonist	D1 potentiator	DRD3 antagonist
O=C(Nc1ccccc1C(=O)NCCCN1CCOCC1)c1ccc(Cl)cc1	-	-	-	-	-	-54
O=C1c2ccccc2NC(c2cccc(F)c2)N1Cc1ccco1 (stereo not drawn)	-	.	-	-	-	-61
COCCNC(=O)c1cccc(C)c1[N+](=O)[O-]	-32.9	-	-	-	-	-
O=[N+]([O-])c1ccc(N2CCC(=NOCc3ccc(Cl)cc3)CC2)cc1	-	-	-	-	-	-
CCOC(=O)c1cnc2c(C)cc(Cl)cc2c1NCCCN1CCOCC1	-35	-	-	-	-	-
COc1ccc(N2CCN(C(=O)Cn3nc(Cc4cccnc4)c4ccccc4c3=O)CC2)cc1	-	-	70	-	-	.
CC1CCN(C(=O)COc2cccc3c2CCN(C)C3=O)CC1	-32	-	-	-	-	-
CC(=O)NCCc1cc2ccc(C)cc2[nH]c1=O	-	-	-	-	-	-
CCn1c(N2CCN(S(=O)(=O)c3ccc(Cl)cc3)CC2)nc2ccccc21	-	-	44	-	-	-
Cc1ccc(NC(=O)CN2CCCC2)cc1	-	-	-	-	-	-
COc1cc(/C=C/C(=O)NCc2cccnc2)cc(OC)c1OC	-	-	-	-	-	-
CS(=O)(=O)Nc1ccc(C(=O)Nc2ccc3ccccc3c2)cc1	-38	-	-	-	-	-
COc1ccccc1C(=O)COC(=O)CCN=C1NS(=O)(=O)c2ccccc21	-	-	-	-	-	-
COC(=O)c1ccc(/C=C(\C#N)c2nc3ccccc3s2)cc1	-	-	-	56	-	-
COc1ccccc1N1CCN(CC(C)N(C(=O)C2CCCCC2)c2ccccn2)CC1 (stereo not drawn)	-	-	-	-	-	-70
CCC(c1nnnn1-c1c(C)cccc1C)N1CCN(CC)CC1 (stereo not drawn)	.	.	-	.	.	-
Cc1ccc(-c2c(C(=O)N/N=C/c3ccc(C)o3)nnn2-c2nonc2N)cc1	-	-	-	-	-	-
CN(C)CCCC1(c2ccc(F)cc2)OCc2cc(C#N)ccc21 (stereo not drawn)	-52.5!	-	-	-	-	-58.7
COc1cccc(OCC(O)CN2CCN(c3ccc(Cl)cc3)CC2)c1 (stereo not drawn)	-	-	-	-	-	-
CCOc1cc(/C=N/Nc2nnc(C)n2N)ccc1OC(C)=O	-32.7	-	-	-	-	?
COc1cccc(OCCCn2c(-c3ccc(Cl)cc3)nc3ccccc3c2=O)c1	-	-	-	-	-	.
CC(=O)c1c(C)oc2c(Cl)cc(NS(=O)(=O)c3ccc(Cl)cc3)cc12	-	-	-	-	-	.
C/C=C(\C)C(=O)Nc1cccc(C2=NOC3(C2)C[C@H](C(N)=O)N(C(=O)CC#N)C3)c1 (stereo partly drawn)	-48	-	-	-	-	-
COc1cccc(NC(=O)c2ccc(CN3CCN(c4ccccc4)CC3)cc2)c1	-	-	-	-	-	-
C#CCOCCOCCOCCNc1nc(N2CCN(C(=O)CCCCCCCCCCNC(=O)[C@@H](CCC(=O)O)n3cc(CCCCCN)nn3)CC2)nc(N2CCN(C(=O)CCCCCCCCCCNC(=O)[C@H](CO)n3cc(CCCCCN)nn3)CC2)n1	-	-	-	45	-	-
Cc1[nH]n(-c2ccccc2)c(=S)c1C=Nc1ccc([N+](=O)[O-])cc1	-	-	-	-	-	?
COc1cccc(N2CCN(Cc3ncc(-c4ccccc4)o3)CC2)c1	-	-	-	-	-	-56
CC(C#N)(Nc1ccc(Cl)cc1)c1cccnc1 (stereo not drawn)	-	-	-	-	-	-61

Assay outcomes deposited in PubChem by National Center for Advancing Translational Sciences (NCATS).
